Data published in PubChem BioAssay AID1159580 (chemical genetic matrix, 2015).
Among all 5,500 compounds or so, about 2,000 (36%) were called active. Roughly 18% stayed inconclusive and do not appear here. No stated cut-off is given here; in the data, active means normalized growth mostly below about 0.91 (no sharp cut-off); inconclusive means no clear call, values can overlap the other calls; inactive means mostly above about 0.92. The list shows a part of the results.

Assay: chemical genetic growth profiling, strain panel (AID 1159580);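 further: tested at 20 µM; growth read once vehicle control cultures reached saturation at 30 °C; 1 = growth at the plate median or of vehicle wells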
Conditions: S. cerevisiae deletion strains, growth OD
[1] = locus YDR150W, strain NUM1, stronger effect = lower value
[2] = locus YGR078C, strain PAC10, stronger effect = lower value
[3] = locus YJR075W, strain HOC1, stronger effect = lower value
[4] = locus YMR307W, strain GAS1, stronger effect = lower value
[5] = locus YNL322C, strain KRE1, stronger effect = lower value

Measured: normalized growth

COc1cc(CNC(=O)CCCCCCC(C)C)ccc1O
inactive: locus YAL013W, strain DEP1, stronger effect = lower value 0.944 | locus YAL040C, strain CLN3, stronger effect = lower value 0.986 | locus YCL061C, strain MRC1 (second series), stronger effect = lower value 0.993 | [1] 1 | locus YDR363W, strain ESC2, stronger effect = lower value 0.974 | locus YER002W, strain NOP16, stronger effect = lower value 1 | [2] 0.999 | [3] 0.988 | [4] 0.973 | locus YNL175C, strain NOP13, stronger effect = lower value 1.01 | locus YNL197C, strain WHI3, stronger effect = lower value 0.981 | locus YNL224C, strain SQS1, stronger effect = lower value 0.981 | [5] 0.983 | locus YOR083W, strain WHI5 (second series), stronger effect = lower value 0.981

CCC[C@H]1CC2=C(C[C@@H](CC)CC3=C1C(=O)OC3=O)C(=O)OC2=O
active: locus YGL078C, strain dbp3, stronger effect = lower value 0.65 | locus YIL125W, strain kgd1, stronger effect = lower value 0.875 | locus YKL009W, strain mrt4, stronger effect = lower value 0.663 | locus YNL250W, strain rad50, stronger effect = lower value 0.814 | locus YNL271C, strain bni1, stronger effect = lower value 0.845 | locus YNL298W, strain CLA4, stronger effect = lower value 0.818 | locus YPR141C, strain kar3, stronger effect = lower value 0.896
inactive: locus YBR021W, strain FUR4, stronger effect = lower value 1 | locus YBR229C, strain ROT2, stronger effect = lower value 1.01 | locus YCL029C, strain bik1, stronger effect = lower value 1.02 | locus YDL035C, strain GPR1, stronger effect = lower value 1.03 | locus YDL074C, strain BRE1, stronger effect = lower value 1.02 | locus YDL101C, strain DUN1, stronger effect = lower value 1.02 | locus YDL134C, strain PPH21, stronger effect = lower value 1.01 | locus YDL185W, strain tfp1, stronger effect = lower value 1.01 | locus YDL192W, strain arf1, stronger effect = lower value 1.02 | locus YDR101C, strain arx1, stronger effect = lower value 1.03 | [1] 1.01 | locus YDR162C, strain NBP2, stronger effect = lower value 1.01 | locus YDR318W, strain mcm21, stronger effect = lower value 0.998 | locus YDR388W, stronger effect = lower value 1.02 | locus YDR502C, strain sam2, stronger effect = lower value 1.01 | locus YEL061C, strain CIN8, stronger effect = lower value 1.01 | locus YER110C, stronger effect = lower value 1.02 | locus YER155C, strain BEM2, stronger effect = lower value 1.01 | locus YER167W, strain BCK2, stronger effect = lower value 1.01 | locus YGL086W, strain mad1, stronger effect = lower value 1.05 | locus YGL248W, strain PDE1, stronger effect = lower value 1 | [2] 1.01 | locus YGR135W, strain pre9, stronger effect = lower value 1 | locus YGR252W, strain gcn5, stronger effect = lower value 0.969 | locus YHR030C, strain SLT2, stronger effect = lower value 1.01 | locus YHR079C, strain IRE1 (second series), stronger effect = lower value 1.02 | locus YHR094C, strain hxt1, stronger effect = lower value 1.01 | locus YHR129C, strain ARP1, stronger effect = lower value 1.02 | locus YHR200W, strain rpn10, stronger effect = lower value 1 | locus YIL066C, strain RNR3, stronger effect = lower value 1.02 | locus YIL073C, strain SPO22, stronger effect = lower value 1.07 | locus YIR030C, strain dcg1, stronger effect = lower value 1.01 | locus YJL095W, strain BCK1, stronger effect = lower value 1.01 | locus YJL134W, strain LCB3, stronger effect = lower value 1.01 | locus YJL168C, strain set2, stronger effect = lower value 1.01 | locus YJL187C, strain SWE1 (second series), stronger effect = lower value 1.02 | locus YJR043C, strain POL32, stronger effect = lower value 1.01 | [3] 1.01 | locus YKL068W, stronger effect = lower value 0.979 | locus YKL085W, strain MDH1 (second series), stronger effect = lower value 0.932 | locus YKL085W, strain MDH1, stronger effect = lower value 0.932 | locus YKL190W, strain CNB1, stronger effect = lower value 1.01 | locus YKR001C, strain vps1, stronger effect = lower value 1.02 | locus YLR039C, strain RIC1, stronger effect = lower value 1.04 | locus YLR058C, strain SHM2, stronger effect = lower value 1.01 | locus YLR102C, strain apc9, stronger effect = lower value 1.02 | locus YLR262C, strain YPT6, stronger effect = lower value 1.02 | locus YLR268W, strain sec22, stronger effect = lower value 1.04 | locus YLR330W, strain CHS5, stronger effect = lower value 1.01 | locus YLR342W, strain FKS1 (second series), stronger effect = lower value 1.03 | locus YLR371W, strain rom2, stronger effect = lower value 1.03 | locus YLR418C, strain cdc73, stronger effect = lower value 0.991 | locus YML016C, strain PPZ1, stronger effect = lower value 1 | locus YML032C, strain rad52, stronger effect = lower value 0.999 | locus YML124C, strain tub3, stronger effect = lower value 1.01 | locus YMR078C, strain ctf18, stronger effect = lower value 1.01 | locus YMR223W, strain ubp8, stronger effect = lower value 0.987 | [4] 0.947 | locus YNL067W, strain RPL9B, stronger effect = lower value 1.01 | locus YNL153C, strain GIM3, stronger effect = lower value 1.02 | locus YNL233W, strain BNI4, stronger effect = lower value 0.999 | locus YNL307C, strain MCK1, stronger effect = lower value 1.02 | [5] 1.01 | locus YNR052C, strain pop2, stronger effect = lower value 0.998 | locus YOL006C, strain TOP1, stronger effect = lower value 1.08 | locus YOL012C, strain htz1 0.773 | locus YOL147C, strain pex11, stronger effect = lower value 1.01 | locus YOR061W, strain CKA2, stronger effect = lower value 1.01 | locus YOR069W, strain VPS5, stronger effect = lower value 1.02 | locus YOR136W, strain idh2, stronger effect = lower value 1.04 | locus YOR144C, strain elg1, stronger effect = lower value 1.01 | locus YOR184W, strain ser1, stronger effect = lower value 1.02 | locus YOR316C, strain cot1, stronger effect = lower value 1.02 | locus YPL241C, strain CIN2, stronger effect = lower value 1.01 | locus YPR119W, strain clb2, stronger effect = lower value 1.02 | locus YPR163C, strain tif3, stronger effect = lower value 1.01 | locus YPR167C, strain met16, stronger effect = lower value 0.998 | strain wtn01, stronger effect = lower value 1.06
